Data on 82 molecules can be found in PubChem BioAssay AID652054 (National Center for Advancing Translational Sciences (NCATS), 2013).

Molecules are shown by their SMILES. The whole screen tested about 360,000 compounds, of which about 9,100 (2.5%) were called active. About 4% were inconclusive and are not listed. The list comes from a sample in which actives are over-represented; it also holds similar structures and randomly drawn compounds. Values without a mark were called inactive. Cut-off read from the data, not from the text of the source: active = max response below about -50%; inconclusive = no clear call, values can overlap the other calls; inactive = above that.
% is set by controls: 0 for no effect and ±100 for the full control effect.

Chain of D(3) dopamine receptor (Homo sapiens) (P35462 whole entry, looked up): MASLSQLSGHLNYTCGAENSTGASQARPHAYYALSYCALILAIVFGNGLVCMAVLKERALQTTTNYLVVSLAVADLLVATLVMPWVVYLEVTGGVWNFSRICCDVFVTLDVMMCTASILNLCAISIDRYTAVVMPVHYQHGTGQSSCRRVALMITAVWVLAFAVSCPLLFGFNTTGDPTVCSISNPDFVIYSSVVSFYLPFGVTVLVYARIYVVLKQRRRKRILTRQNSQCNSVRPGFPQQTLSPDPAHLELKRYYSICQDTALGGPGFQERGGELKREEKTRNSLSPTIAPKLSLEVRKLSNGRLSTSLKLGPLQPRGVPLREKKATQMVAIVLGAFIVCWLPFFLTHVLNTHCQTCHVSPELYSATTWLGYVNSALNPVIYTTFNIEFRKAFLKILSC

The experiment addresses D(3) dopamine receptor (Homo sapiens) (UniProt P35462). The experiment is described as follows: qHTS of D3 Dopamine Receptor Antagonist: qHTS. The note with it: D3R cells, DiscoveRx beta-arrestin luminescence, antagonist mode; hits give low values. The gist of the method:
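Cells plated overnight at 1500 cells/well, then exposed to library compounds with dopamine controls for 90 minutes at 37 degrees C. DiscoveRx reagent added for 30–60 minutes at room temperature; luminescence read, quantitative HTS format.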
Turning to `Cn1ncc([N+](=O)[O-])c1C(=O)Nc1cc(Cl)ccc1Cl`, the max response, negative = inhibition is 0%.
In the case of `O=S1(=O)CC(N2CCN(Cc3ccccc3F)CC2)CN1Cc1cn(Cc2ccccc2)nn1` (configuration not stated) it was 0%.
As for `CCCC(NS(=O)(=O)c1ccc(OC)cc1)C(=O)O` (configuration not stated), the figure is -4.83%; as for `COc1ccc(C(=NN)c2ccc(OC)cc2)cc1`, -10.2%; as for `CCCNC(=O)C1(C)CCCN(Cc2cccc(C(F)(F)F)c2)C1` (configuration not stated), 27.1%.
Regarding `O=C(c1ccccc1)N1CCN(c2cc(-c3ccccc3)nc3cc(-c4cccc(Cl)c4)nn23)CC1`, the max response, negative = inhibition was 14.3%.
On to `C[C@H](CO)N1C[C@H](C)[C@@H](CN(C)S(=O)(=O)c2ccc(Oc3ccccc3)cc2)OCc2cn(nn2)CCCC1=O`, for which the max response, negative = inhibition is 2.13%.
As for `O=C(Cn1cnc2c(nnn2-c2ccccc2)c1=O)N1CCC(Cc2ccccc2)CC1`, the figure is -67.4% (active); as for `CCCC(c1nnnn1C(C)(C)C)N1CCN(Cc2ccccc2)CC1` (configuration not stated), -5.41%; as for `CCOC(=O)c1ccc(-c2ccc(C(=O)Nc3cccnc3)o2)cc1`, 9.54%.
As for `CC(=O)Nc1cnc(-c2ccc(O)cc2C)cn1`, the figure is 12.9%; as for `OC(c1cc(Cl)cc(Cl)c1)c1ncc(-c2ccccc2C(F)(F)F)[nH]1` (configuration not stated), 2.77%; as for `O=C(COC(=O)/C=C/c1ccc(Cl)cc1)NC1CCS(=O)(=O)C1` (configuration not stated), -20.8%.
On to `CC(C)c1cc(Cn2c3ccccc3c(=O)n2C(C)Cn2cc(C3CC3)nn2)on1` (configuration not stated), for which the max response, negative = inhibition was 0.832%.
As for `Cc1ccc([C@H]2N[C@]3(CCCN(CC4CCCCC4)C3=O)[C@H]3C(=O)N(Cc4ccccc4)C(=O)[C@@H]23)cc1`, the figure is 0.653%.
As for `O=C(/C(=C/c1cccc(Cl)c1)c1nc2ccccc2[nH]1)c1ccccc1`, the figure is -87.4% (active).
In the case of `COc1ccccc1Cc1c(-c2ccc(Cl)cc2)nc2ccc(Cl)cn12` it was 6.17%; in that of `CC1(C(=O)NCc2ccc3c(c2)OCO3)CCN1C(=O)Cc1cccc2ccccc12` (configuration not stated), -2.93%; in that of `CNC(=O)C(NC(=O)c1ccccc1)=C(C)C`, 0.178%.
On to `CCOc1ccc(C(=O)NC2CCN(S(=O)(=O)CC)CC2)cc1`, for which the max response, negative = inhibition was 8.12%.
In the case of `CC(=O)N1CCN(Cc2cc(=O)oc3cc(C)ccc23)CC1` it was 10.4%; in that of `COc1ccc(CC(=O)N/N=C/c2cc([N+](=O)[O-])cc(Br)c2O)cc1`, -79.9% (active).
In the case of `O=C1NC[C@H](Cc2ccc(O)cc2)N(C[C@H]2CCCN2C[C@H](Cc2ccccc2)N2C[C@H](Cc3ccccc3)N(CCc3ccccc3)C(=O)C2=O)C1=O` it was -27.9%; in that of `CC1=C(C(=O)Nc2cccc(C(=O)NCC(C)c3ccccc3)c2)SCCO1` (configuration not stated), 104%; in that of `Cc1cc(=O)[nH]c(SCC(=O)Nc2ccc(Br)cc2)n1`, -12.6%.
As for `COc1ccc(C2C(C#N)=C(N)Oc3n[nH]c(C)c32)cc1CN1CCN(c2ccc(F)cc2)CC1` (configuration not stated), the figure is -95% (active); as for `CC(C)Oc1cc(F)ccc1-c1cc(C(=O)Nc2ccc(F)cc2)[nH]n1`, -13.9%; as for `CCOC(=O)C1CCCN(C(=O)c2ccc(N(C)C)cc2)CC1` (configuration not stated), 22.6%.
Turning to `CC1CN(C(=O)CCC(=O)NCc2cccnc2)c2ccccc2O1` (configuration not stated), the max response, negative = inhibition was -17.6%.
As for `COc1cc(C)c(S(=O)(=O)N2CCOCC2)c(C)c1C`, the figure is 0.216%; as for `CCOC(=O)C1Sc2[nH]c(=O)sc2C(c2ccc(Cl)cc2)C1C(=O)OCC` (configuration not stated), -67.4% (active).
In the case of `CN1CCN(/N=C2/C(=O)Nc3ccc([N+](=O)[O-])cc32)CC1` it was -3.16%; in that of `CCc1cc(C(=O)N(CC)CC(=O)Nc2c(F)cccc2F)sc1C`, 0%; in that of `CC(=O)Nc1cccc(-c2cc(NC=O)c3ncc(-c4ccc(F)c(Cl)c4)n3c2)c1`, 58.6%.
For `COC(=O)c1cc(S(=O)(=O)NC2CCN(Cc3ccccc3)CC2)cn1C`, the max response, negative = inhibition is 11.7%.
With `COc1ccc(NC(=O)C[C@H]2C(=O)N(CCc3ccccc3)C[C@@H]2C)cc1`, the max response, negative = inhibition is 1.09%.
As for `O=C1C2CCCN2C(=O)N1CCCCN1CCN(c2cccc(C(F)(F)F)c2)CC1` (configuration not stated), the figure is -115% (active).
In the case of `O=C(N1CCCCC1)N1CCN(C(=O)N2CCCCC2)CC1` it was -20.6%; in that of `O=C(Nc1ccccc1Cl)/C(Cl)=C(\Cl)S(=O)c1ccccc1` (configuration not stated), -94.9% (active); in that of `CCCN1C2CCCC1CC(NC(=O)c1cccc(OC)c1)C2` (configuration not stated), 9.66%.
As for `CCOC(=O)C(NC(C)=O)C(=O)Nc1ccc(OC)cc1` (configuration not stated), the figure is -11.9%; as for `CC(=O)NC1C(OCc2ccccc2)OC(COC(C)=O)C(OC(C)=O)C1OC(C)=O` (configuration not stated), -50.8% (active); as for `COC(=O)[C@]12CCCCC=C1N(Cc1ccc3c(c1)OCO3)C(=O)[C@H](CC(=O)NCc1cccs1)C2`, 3.72%.
Turning to `CCN(CC)S(=O)(=O)c1cc([N+](=O)[O-])ccc1N=Nc1c(O)n(C)c2ccccc12`, the max response, negative = inhibition is 3.23%.
In the case of `CCC1CCCCN1C(=S)NC(=O)c1ccco1` (configuration not stated) it was -122% (active).
In the case of `CCOc1ccccc1C(=O)NC1CC2CCCC(C1)N2Cc1ccccc1` (configuration not stated), the max response, negative = inhibition is -77.3% (active).
As for `CCc1cccc(OC2OC(CO)C(O)C(O)C2NC(C)=O)c1` (configuration not stated), the figure is -21.8%; as for `COc1ccc(NC(=O)CCn2ccnc2)c(OC)c1`, -22.6%.
In the case of `COCCNCCOCCOc1cccc(OC)c1` it was 6.73%; in that of `CC1CCCCN1S(=O)(=O)c1ccc(C(=O)Nc2nnc(-c3cccs3)o2)cc1` (configuration not stated), -63.3% (active); in that of `COc1ccc(C(CC(=O)N2CCN(c3ccccc3)CC2)c2c(O)cc(OC)cc2OC)cc1` (configuration not stated), 8.17%.
In the case of `CCC(c1nnnn1-c1ccc2c(c1)OCCO2)N1CCN(c2ccc(C(F)(F)F)cn2)CC1` (configuration not stated) it was 4.77%; in that of `O=C(NCCS(=O)(=O)NCc1ccc(F)cc1)c1ccccc1`, -8.19%; in that of `COc1cccc(CNC(=O)Cc2csc(Nc3nc(=S)[nH]c4ccccc34)n2)c1`, 11.5%.
Take `C[C@@H]1CN([C@@H](C)CO)C(=O)c2cc(NS(C)(=O)=O)ccc2O[C@@H](C)CCCCO[C@H]1CN(C)C(=O)Nc1ccc2c(c1)OCO2`: the max response, negative = inhibition is -18.4%.
In the case of `COc1cc2[nH]c(=O)n(Cc3ccc(C(=O)NC4CCN(Cc5ccccc5)CC4)cc3)c(=O)c2cc1OC` it was -79.7% (active); in that of `CCCS(=O)(=O)NC(=O)C1(C)CCCN(C(=O)c2cc(C)on2)C1` (configuration not stated), 2.9%; in that of `CCc1ccccc1NC(=O)[C@@H]1CCC(=O)N1C1OC(=O)c2c1ccc(OC)c2OC` (some centres not stated), -18.1%.
For the molecule `COC(=O)C[C@H]1C=C[C@H](NC(=O)c2ccc(F)cc2)[C@@H](CO)O1`, the max response, negative = inhibition is 0%.
In the case of `COc1cccc(CC2(CO)CCCN(Cc3nc(-c4cccs4)oc3C)C2)c1` (configuration not stated) it was -116% (active).
Take `COc1ccc(C2=Nc3ccccc3NC(=O)C2N(C(=O)c2cc3ccccc3[nH]2)c2ccccc2)cc1` (configuration not stated): the max response, negative = inhibition is -13.2%.
As for `COc1ccccc1NC(=O)C1CCN(C(=O)c2ccc(C(C)(C)C)cc2)CC1`, the figure is -52% (active); as for `Cc1ccc(N(C(=O)c2ccc(S(=O)(=O)N(C)C)cc2)C2C=CS(=O)(=O)C2)cc1` (configuration not stated), -16.5%.
As for `Cc1ccc(CN2CC(N3CCC(Cc4ccccc4)CC3)CS2(=O)=O)cc1` (configuration not stated), the figure is 6.13%; as for `Cc1nc2c(OCc3cccc(Cl)c3)cccn2c1N(C)CC1CC1`, -0.943%; as for `CCCCC(O)C1=C[N+](=O)CC=C1` (configuration not stated), 7.65%.
Turning to `CCOc1ccc(NS(=O)(=O)c2ccc(C(=O)NCC3CCCO3)cc2)cc1` (configuration not stated), the max response, negative = inhibition is -69.2% (active).
As to `O=S1(=O)CC(N2CCC(Cc3ccccc3)CC2)CN1Cc1ccccc1` (configuration not stated), the max response, negative = inhibition was -2.05%.
In the case of `O=C(Nc1ccc2c(c1)OCCO2)C1c2ccccc2OCC(=O)N1Cc1ccccn1` (configuration not stated) it was 33.3%; in that of `CCCCN1C(=O)C(CC(=O)NCc2cccs2)CC(C(=O)N2CCCCCC2)=C1C` (configuration not stated), 0%.
As for `CC(C)c1cc(C(=O)N/N=C/c2ccoc2)c(O)c(C(C)C)c1`, the figure is -60.7% (active); as for `Cc1ccc(C(=O)NCC(=O)NC2CC2)cc1`, -5.92%.
In the case of `COc1ccc(-c2cnc3c(c2)C(=O)N([C@H](C)CO)C[C@@H](C)[C@H](CN(C)Cc2ccccc2)O3)cc1` it was 14.3%.
As for `CC1CCCCC1NC(=O)/C(C#N)=C/C=C/c1ccccc1[N+](=O)[O-]` (configuration not stated), the max response, negative = inhibition is -12.8%.
In the case of `CN1/C(=C\C=C2\N=C(c3ccc(F)cc3)OC2=O)C(C)(C)c2ccccc21` it was -63.7% (active); in that of `CCn1c(=O)cc(OCC(=O)NCCCN2CCN(c3cccc(Cl)c3)CC2)c2ccccc21`, -69.4% (active); in that of `Cc1ccccc1OS(=O)(=O)c1cccc([N+](=O)[O-])c1`, -14.2%.
In the case of `O=[N+]([O-])c1ccc(N2CCN(CC(O)COc3ccccc3)CC2)cc1` (configuration not stated) it was -27.1%; in that of `Cc1cc(S(=O)(=O)Nc2ccc(C(=O)NCC(c3ccco3)N3CCCC3)cc2)ccc1F` (configuration not stated), 1.86%; in that of `CC(=O)Nc1ccc(C=CC(=O)c2ccc([N+](=O)[O-])cc2)cc1`, 1.23%.
In the case of `CCC(=O)N1Cc2cc(C(=O)NCc3cccc(F)c3)nc(-c3cccc(C4=CCCC4)c3)c2[C@H]1CCO` it was -8.57%; in that of `C=C1C(=O)[C@]23C[C@H]1CCC2[C@@]1(C)C(C[C@@H]3O)[C@](C)(C(=O)O)CC[C@@H]1O` (some centres not stated), -16.7%.
